{
  "source": "PubChem BioAssay (NCI)",
  "note": "Values joined by “and” are separate entries in the source; they are usually repeats but may differ in a detail not shown here. Equal values may be shown once. About 83,000 compounds went through this panel and 20% of them were active in at least one assay; those are over-represented in the sample as a whole.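 48-hour exposure, single concentration, 96-well plates; percent growth endpoint where 0 means no net growth. Active: below 10.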 Unmarked numbers belong to inactive results. Active and inactive are the calls of the source.",
  "data": [
    {"system": "MDA-MB-468 breast", "experiment": "NCI-60 one-dose screen, 48 h (100 = growth as untreated, 0 = no growth, -100 = all killed)", "details": "10 µM unless noted", "values": [
      {"smiles": "O=C1/C(=C/c2ccc([N+](=O)[O-])o2)Oc2ccccc21", "growth": "-50.9% (active)"},
      {"smiles": "CNC(=S)NNC(=O)C1CC1", "growth": "108%"},
      {"smiles": "CN(C)CC(=O)Nc1ccc2ncnc(Nc3ccc(Oc4cccc(C(F)(F)F)c4)c(Cl)c3)c2c1", "growth": "-2% (active)"},
      {"smiles": "CC12CCC(CC1)C(C)(C)O2", "growth": "108%"},
      {"smiles": "CCOC(=O)C1=CCC(n2cc(F)c(=O)[nH]c2=O)O1", "note": "(stereo not given)", "growth": "134%"},
      {"smiles": "CN(C)CC(=O)Nc1ccc(Cn2nnc3c2C(=O)c2nnn(Cc4ccc(NC(=O)CN(C)C)cc4)c2C3=O)cc1", "growth": "-79% (active)"},
      {"smiles": "CCC(=O)Oc1cc(Cl)c(Cl)cc1Cl", "growth": "113%"},
      {"smiles": "CCNC(=O)N1CCc2c(Br)c3c(c(OC)c2C1Cc1ccc(OC)cc1)OCO3", "note": "(stereo not given)", "growth": "19.2%"},
      {"smiles": "CN1CCN(CCOc2ccc(-c3cnc4c(-c5cccc(F)c5F)cnn4c3)cc2)CC1", "growth": "94.8%"},
      {"smiles": "CC(=O)Oc1ccccc1C(=O)Nc1ccc(C(=O)/C=C/c2ccncc2)cc1", "growth": "4.04% (active)"},
      {"smiles": "O=C1c2c(Cl)c(Cl)c(Cl)c(Cl)c2C(=O)C2(Cl)CC=CCC12Cl", "note": "(stereo not given)", "growth": "-77.2% (active)"},
      {"smiles": "O=C1c2ccccc2C(=O)c2sc(Nc3ccc(Cl)cc3)nc21", "growth": "28.6%"},
      {"smiles": "Cc1cc(Cl)nc(N(CCCNc2ccnc3cc(Cl)ccc23)Cc2ccccn2)n1", "growth": "0.122% (active)"},
      {"smiles": "CCN(CCO)CCCOc1ccc2c(Nc3cc(CC(=O)Nc4cccc(F)c4)[nH]n3)ncnc2c1", "growth": "36.7%"},
      {"smiles": "O=C1CC(c2ccc3c(c2)OCO3)Nc2ccccc21", "note": "(stereo not given)", "growth": "2.73% (active)"},
      {"smiles": "O=C1CSC(c2ccc(O)cc2)N1c1nnc(Cn2cnnc2)o1", "note": "(stereo not given)", "growth": "48%"},
      {"smiles": "CCN(CC)c1ccc2c(c1)Oc1nc(N)c(C#N)c(N)c1C2Sc1ccc(C)cc1", "note": "(stereo not given)", "growth": "-88.4% (active)"},
      {"smiles": "O=C1NCCC12CCN(c1c(Cl)cncc1-c1ccc(O)cc1)CC2", "growth": "84.3%"},
      {"smiles": "O=C1OC(=O)C2C1CC=CC2c1ccccc1", "note": "(stereo not given)", "growth": "93.3%"},
      {"smiles": "CCN1CCN(c2cc(C)nc(NCc3cc(Nc4ccnc5cc(Cl)ccc45)ccc3F)n2)CC1", "growth": "47.4%"},
      {"smiles": "COc1ccc(Cl)cc1NC(=O)c1c(NC(=O)C(F)(F)C(F)(F)F)sc2c1CCCCC2", "growth": "-16.9% (active)"},
      {"smiles": "CCN(CC)C(=S)SSC(=S)N(CC)CC", "growth": "77.7% and 111%"},
      {"smiles": "Cc1ccc(N(C(=O)CCc2c[nH]c3ccccc23)[C@H](C(=O)Nc2ccc(Cl)cc2)c2cccc([N+](=O)[O-])c2)cc1", "growth": "91.3%"},
      {"smiles": "CN(C)c1ccc(/C=N/Nc2nc(N/N=C/c3ccc(N(C)C)cc3)nc(N3CCOCC3)n2)cc1", "growth": "97.8%"},
      {"smiles": "Cc1ccc(C(C)C)c(O)c1NC(=O)OC(C)C", "growth": "97.5%"},
      {"smiles": "O=C1C(Br)=C(c2ccccc2)C(=O)C(Br)=C1c1ccccc1", "growth": "92%"},
      {"smiles": "COC(c1ccccc1)(c1ccccc1)c1ccccc1", "growth": "113%"},
      {"smiles": "CC(C)c1ccccc1NC(=O)N1CCC(C(C)C)CC1", "growth": "99.8%"},
      {"smiles": "COc1ccc2c(c1)c(-c1nnc(N)nc1-c1cn(C)c3ccccc13)cn2C", "growth": "78.8%"},
      {"smiles": "CC1CN(C(C)C)C(=S)N(c2ccccc2)C1=O", "note": "(stereo not given)", "growth": "84.3%"},
      {"smiles": "c1ccc(CCc2ccccc2-c2cc(-c3ccccc3)on2)cc1", "growth": "93.8%"},
      {"smiles": "Cc1c(O)cc(-c2cnc(N/N=C/c3ccccc3)s2)c(O)c1C", "growth": "61.6%"},
      {"smiles": "Cc1nc2cc(Nc3nc(Nc4ccc(F)cc4)nc(-c4cccs4)n3)ccc2n1Cc1ccccc1", "growth": "33.2%"},
      {"smiles": "CN(C)CCNc1nc2ccccc2c2c(=O)c3ccccc3sc12", "growth": "-23.6% (active)"},
      {"smiles": "CCN(CC)c1ccc(NC2=C(Cl)C(=O)c3nc(C)ccc3C2=O)cc1", "growth": "-45% (active)"},
      {"smiles": "O=C(CN1C(=O)/C(=C/c2ccc(Cl)cc2)SC1=S)NCCCN1CCOCC1", "growth": "94.3%"},
      {"smiles": "C=CCOC(=O)C1=C(C)NC2=C(C(=O)CCC2)C1c1ccc(F)cc1", "note": "(stereo not given)", "growth": "92.3%"},
      {"smiles": "COc1ccc2[nH]cc(-c3nn4cc(-c5ccncc5)nc4s3)c2c1", "growth": "29.2%"},
      {"smiles": "COc1ccc2nc(Cl)c(/C=C/C(=O)c3ccc(NC(=O)CSc4nnc(-c5ccc(Cl)c(Cl)c5)n4-c4ccccc4)cc3)cc2c1", "growth": "98.2%"},
      {"smiles": "CCCCCCCCC1OC1CCCCCCCC(=O)O", "note": "(stereo not given)", "growth": "89.9%"}
    ]}
  ]
}
